An excerpt weighted towards active compounds, which were near 10% of everything screened.
G9a inh: qHTS Assay for Inhibitors of Histone Lysine Methyltransferase G9a | Histone-lysine N-methyltransferase EHMT2 (Homo sapiens), Q96KQ7 | G9a H3K9 monomethylation, AlphaScreen, 2 h | Potency, µM (top dose mostly 102 µM), for inactives: top-dose activity, negative = inhibition, usual class: inhibitors | actives 8.8% (n = 350,000) | AID 504332, 2011; also: potency is read from the fitted curve at half-maximal effect; % is scaled to controls: 0 for no effect and ±100 for the full control effect; nearly all actives have a fitted effect of over 75% in size
Target sequence (Q96KQ7 913-1193 limits assumed): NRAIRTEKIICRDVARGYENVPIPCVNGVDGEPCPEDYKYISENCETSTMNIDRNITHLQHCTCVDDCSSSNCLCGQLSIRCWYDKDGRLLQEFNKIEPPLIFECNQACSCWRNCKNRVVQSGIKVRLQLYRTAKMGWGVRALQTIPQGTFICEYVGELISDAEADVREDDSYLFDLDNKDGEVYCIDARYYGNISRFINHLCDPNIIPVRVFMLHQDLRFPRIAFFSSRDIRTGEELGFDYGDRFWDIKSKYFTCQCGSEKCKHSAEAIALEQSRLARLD
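Methyltransferase reactions run at room temperature for 2 h (20 nM enzyme, 500 nM biotin-H3K9 peptide, 20 uM SAM) after a 15 min compound preincubation; product detected by AlphaScreen beads and anti-H3K9me1 antibody.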
BAZ2B block: qHTS Assay for Inhibitors of BAZ2B. Bromodomain adjacent to zinc finger domain protein 2B (Homo sapiens), Q9UIF8. AlphaScreen BAZ2B-H3K14Ac peptide displacement. Potency, µM (highest dose often 114 µM), without a hit: at the highest dose activity change, negative = inhibition, most hits filed as inhibitors. actives 4.4% (n = 360,000). AID 504333, 2011; also: potency is read from the fitted curve at half-maximal effect; % is scaled to controls: 0 for no effect and ±100 for the full control effect; nearly all actives have a fitted effect of over 60% in size
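AlphaScreen displacement: compounds (up to 110uM) incubated 30 min at room temperature with a preformed 50 nM BAZ2B/50 nM biotinylated H3K14Ac peptide complex in PBS pH 7.4 with Tween-20. Donor and acceptor beads at 10 ug/mL final added, 20 min light-protected before reading.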
CtBP-E1A inh: qHTS Assay for Inhibitors of the CtBP/E1A Interaction; CtBP / adenovirus E1A interaction (AlphaScreen); AlphaScreen GST-E1A/His-CtBP binding, 1536-well; hits give low values; activity change, % (no concentration beside the values); actives 0.49% (n = 340,000); AID 651724, 2012; in the data active = activity change below about -65%; inconclusive = mostly about -30% to -63%; also: % is scaled to controls: 0 for no effect and ±100 for the full control effect
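In 5 uL wells, 23 nL compound meets equimolar GST-E1A and His-CtBP (5X stock 125 nM each) for 2 h, 37 °C. Beads (5X, 50 ug/mL) then 1 h, 37 °C, dark.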
HP1b binding inh: HTS for Inhibitors of HP1-beta Chromodomain Interactions with Methylated Histone Tails; actives 0.56% (n = 390,000); Potency, µM (doses to about 114 µM), for inactives: at the top dose activity change, negative = inhibition, most hits filed as inhibitors; AlphaScreen HP1-beta / biotin-H3K9me3 peptide binding; also: potency is read from the fitted curve at half-maximal effect; nearly all actives have a fitted effect of over 70% in size
Target sequence (P83916 whole entry, looked up): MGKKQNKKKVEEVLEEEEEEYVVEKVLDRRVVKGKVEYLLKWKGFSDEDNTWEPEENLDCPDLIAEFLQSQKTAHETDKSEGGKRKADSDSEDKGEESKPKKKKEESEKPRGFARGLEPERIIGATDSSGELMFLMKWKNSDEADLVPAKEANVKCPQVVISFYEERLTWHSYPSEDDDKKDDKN
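Compound inhibition of the preformed complex between 50 nM HP1-beta and 50 nM biotinylated H3K9me3 peptide was read by AlphaScreen. Buffer was PBS pH 7.4 with 0.01% Tween-20. Incubations ran 30 min at room temperature, with 10 ug/mL donor/acceptor beads.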
JMJD2A Tudor inh: qHTS Assay for Inhibitors of JMJD2A-Tudor Domain | Potency, µM (highest dose often 114 µM), for inactives: at the top dose activity change, negative = inhibition, hits mostly inhibitors | actives 4.4% (n = 390,000) | AlphaScreen JMJD2A-Tudor / H3K4me3 peptide binding | AID 504339, 2011 | Lysine-specific demethylase 4A (Homo sapiens), O75164; also: potency is read from the fitted curve at half-maximal effect; % is scaled to controls: 0 for no effect and ±100 for the full control effect; nearly all actives have a fitted effect of over 50% in size
Six1-Eya2 blk: qHTS Assay for Inhibitors of the Six1/Eya2 Interaction; AlphaScreen GST-Six1/His-Eya2 binding, biochemical; hits give low values; Homeobox protein SIX1 (Homo sapiens) + Protein phosphatase EYA2 (Homo sapiens), …; AID 651725, 2012; activity change, % (test concentration not listed); actives 0.56% (n = 360,000); in the data active = activity change below about -65%; inconclusive = mostly about -30% to -63%; also: % is scaled to controls: 0 for no effect and ±100 for the full control effect
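Homogeneous AlphaScreen proximity assay pairing GST-Six1 with His-tagged Eya2 (added as 5X mix: 250 nM and 500 nM) in 50 mM Tris pH 8.0, 300 mM NaCl, 1 mM TCEP. Glutathione donor and nickel acceptor beads; 1 h, 37 °C, dark.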
An asterisk follows results filed as active; ? = inconclusive; . = no result given; [ ] = dose if it differs, or a comment. Unless noted, calls follow the shape of the dose curve; as a rule, active = well fitted inhibition curve with a large enough effect; inconclusive = small, poorly fitted or top-dose-only effect; inactive = no such curve, though single readings can be large or run the other way.

SMILES	G9a inh	BAZ2B block	CtBP-E1A inh	HP1b binding inh	JMJD2A Tudor inh	Six1-Eya2 blk
Clc1ccc(OCCCn2cncn2)cc1Cl	10µM*	22µM*	5	-54%	8.9µM*	1
COc1cc(OC)cc(C(=O)NNC(=S)NC(=O)c2cccnc2)c1	28µM*	17%	.	59%	-7%	-6
COc1ccc(/C=N/NC(=O)c2ccccc2OCc2ccccc2)c(OC)c1	4%	-7%	-8	15%	-15%	-11
CC(C)(C)c1ccc(C(=O)NC(=S)NCc2cccnc2)cc1	?	30%	-13	-10%	?	-17
Cc1ccc(C(=O)Nc2nc(-c3ccccn3)cs2)o1	?	18µM*	?	27%	50µM*	-93*
CCOc1ccc(-c2nonc2NC(=O)COc2ccc(C)c(C)c2)cc1OCC	-1%[59 µM]	2%	.	27%	1%	.
CC(=O)c1ccc(N2CCN(C(=O)CCN3C(=S)NC(C)(C)CC3C)CC2)cc1 (stereo not drawn)	1%	-20%	2	37%	-3%	-5
CCN1CCN(CC(=O)Nc2cccc(C)c2)C(=O)C1=O	.	.	2	41%	-6%	1
Cc1cc(OCc2cc(C(=O)N(C)CCCN3CCOCC3)no2)cc(C)c1Cl	-3%	-18%	1	19%	89µM*	-2
COc1ccc(-c2cc(OC(=O)c3cccc(Cl)c3)c3c(C)oc(C)c3c(=O)c2)cc1OC	?	50µM*	.	-17%	?	.
Cc1ccc(Cn2c(=O)n(CCc3ccccc3)c(=O)c3c(C)c(C)sc32)cc1	-6%[59 µM]	-13%	.	19%	2%	.
Cc1cccc(C)c1OCC(=O)Nc1cccc(S(=O)(=O)N2CCCC2)c1	2%	-29%	-8	28%	-10%	-10
CCOC(=O)C1CCC(CNCc2ccccc2C)CC1 (stereo not drawn)	50µM*	0%	-6	2%	-5%	11
Cc1ccc(NC(=O)Cn2c(=O)ccc3cc(S(=O)(=O)N4CCC(C)CC4)ccc32)cc1Cl	3%[59 µM]	-20%	.	0%[57 µM]	-2%	.
O=C(COC(=O)CCc1c[nH]c(=O)[nH]1)Nc1cccc(Cl)c1	40µM*	0%	1	37%	-11%	-2
CN(CCc1ccccn1)S(=O)(=O)c1ccccc1F	45µM*	?	7	30%	?	?
Cc1ccc(-c2c(C)c(-c3ccc(F)cc3)nc(N)c2C#N)o1	13µM*	20%	6	40%	6%	1
CC(=O)Nc1ccc(NC(=O)CSc2ccc(-c3cccs3)nn2)cc1	10%	-11%	-1	20%	-6%	0
COc1ccc(CC(=O)NC2CC(=O)N(c3cccc(F)c3)C2)cc1OC (stereo not drawn)	0%[59 µM]	-4%	.	12%	-8%	.
Cc1ccc(S(=O)(=O)NCC(c2ccco2)N2CCc3ccccc32)cc1 (stereo not drawn)	40µM*	?	-15	10%	?	-27
Cc1ccccc1-n1c(-c2ccoc2C)n[nH]c1=S	2.2µM*	0%	7	5%	7.9µM*	3
O=C(COC(=O)C(c1ccccc1)c1ccccc1)NCc1ccco1	-20%	?	1	13%	-23%	-9
CCCSCCCNC(=O)CN1C(=O)COc2ccc(S(=O)(=O)N3CCC(C)CC3)cc21	4%[59 µM]	1%	.	41%	4%	.
